Source: PubChem BioAssay AID1159580 (chemical genetic matrix, 2015)
Among all 5,500 compounds or so, about 2,000 (36%) were called active. Inconclusive results (about 18%) are left out. No stated cut-off is given here; in the data, active means normalized growth mostly below about 0.91 (no sharp cut-off); inconclusive means no clear call, values can overlap the other calls; inactive means mostly above about 0.92. Some of the results follow.

Test: chemical genetic growth profiling, strain panel (AID 1159580);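 further: tested at 20 µM; growth read once vehicle control cultures reached saturation at 30 °C; 1 = growth at the plate median or of vehicle wells; lower values mean less growth of the strain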
Settings: growth OD
[1] = S. cerevisiae deletion strains, locus YMR307W, strain GAS1, active compounds read low
[2] = S. cerevisiae deletion strains, locus YPL055C, strain LGE1, active compounds read low

Measured: normalized growth

COc1cc(C(=O)OCCCN2CCCN(CCCOC(=O)c3cc(OC)c(OC)c(OC)c3)CC2)cc(OC)c1OC
inactive: S. cerevisiae deletion strains, locus YAL040C, strain CLN3, active compounds read low 0.967 | S. cerevisiae deletion strains, locus YCL061C, strain MRC1 (second series), active compounds read low 1.01 | S. cerevisiae deletion strains, locus YDR150W, strain NUM1, active compounds read low 0.998 | S. cerevisiae deletion strains, locus YDR363W, strain ESC2, active compounds read low 1.03 | S. cerevisiae deletion strains, locus YER002W, strain NOP16, active compounds read low 1.03 | [1] 1.01 | S. cerevisiae deletion strains, locus YNL175C, strain NOP13, active compounds read low 1.01 | S. cerevisiae deletion strains, locus YNL197C, strain WHI3, active compounds read low 1 | S. cerevisiae deletion strains, locus YNL224C, strain SQS1, active compounds read low 1.01 | S. cerevisiae deletion strains, locus YOR083W, strain WHI5 (second series), active compounds read low 0.972 | [2] 1.02

COc1cc(C(=O)O)cc(OC)c1OC
inactive: S. cerevisiae deletion strains, locus YAL013W, strain DEP1, active compounds read low 1.02 | S. cerevisiae deletion strains, locus YBR021W, strain FUR4, active compounds read low 1.01 | S. cerevisiae deletion strains, locus YBR229C, strain ROT2, active compounds read low 1.01 | S. cerevisiae deletion strains, locus YCL029C, strain bik1, active compounds read low 1.04 | S. cerevisiae deletion strains, locus YDL035C, strain GPR1, active compounds read low 1.04 | S. cerevisiae deletion strains, locus YDL074C, strain BRE1, active compounds read low 1.05 | S. cerevisiae deletion strains, locus YDL101C, strain DUN1, active compounds read low 1.02 | S. cerevisiae deletion strains, locus YDL134C, strain PPH21, active compounds read low 1.01 | S. cerevisiae deletion strains, locus YDL185W, strain tfp1, active compounds read low 1.03 | S. cerevisiae deletion strains, locus YDL192W, strain arf1, active compounds read low 1.02 | S. cerevisiae deletion strains, locus YDR101C, strain arx1, active compounds read low 1.02 | S. cerevisiae deletion strains, locus YDR162C, strain NBP2, active compounds read low 1.02 | S. cerevisiae deletion strains, locus YDR318W, strain mcm21, active compounds read low 1.02 | S. cerevisiae deletion strains, locus YDR388W, active compounds read low 1.03 | S. cerevisiae deletion strains, locus YDR502C, strain sam2, active compounds read low 1.02 | S. cerevisiae deletion strains, locus YEL061C, strain CIN8, active compounds read low 1.01 | S. cerevisiae deletion strains, locus YER110C, active compounds read low 1.03 | S. cerevisiae deletion strains, locus YER155C, strain BEM2, active compounds read low 1.01 | S. cerevisiae deletion strains, locus YER167W, strain BCK2, active compounds read low 1.03 | S. cerevisiae deletion strains, locus YGL078C, strain dbp3, active compounds read low 1.03 | S. cerevisiae deletion strains, locus YGL086W, strain mad1, active compounds read low 1.03 | S. cerevisiae deletion strains, locus YGL248W, strain PDE1, active compounds read low 1.02 | S. cerevisiae deletion strains, locus YGR078C, strain PAC10, active compounds read low 1.03 | S. cerevisiae deletion strains, locus YGR135W, strain pre9, active compounds read low 1.02 | S. cerevisiae deletion strains, locus YGR252W, strain gcn5, active compounds read low 1.09 | S. cerevisiae deletion strains, locus YHR030C, strain SLT2, active compounds read low 1.02 | S. cerevisiae deletion strains, locus YHR079C, strain IRE1 (second series), active compounds read low 1.02 | S. cerevisiae deletion strains, locus YHR094C, strain hxt1, active compounds read low 1.02 | S. cerevisiae deletion strains, locus YHR129C, strain ARP1, active compounds read low 1.02 | S. cerevisiae deletion strains, locus YHR200W, strain rpn10, active compounds read low 1.02 | S. cerevisiae deletion strains, locus YIL066C, strain RNR3, active compounds read low 1.04 | S. cerevisiae deletion strains, locus YIL073C, strain SPO22, active compounds read low 1.09 | S. cerevisiae deletion strains, locus YIL125W, strain kgd1, active compounds read low 1.03 | S. cerevisiae deletion strains, locus YIR030C, strain dcg1, active compounds read low 1.02 | S. cerevisiae deletion strains, locus YJL095W, strain BCK1, active compounds read low 1.02 | S. cerevisiae deletion strains, locus YJL134W, strain LCB3, active compounds read low 1.02 | S. cerevisiae deletion strains, locus YJL168C, strain set2, active compounds read low 1.03 | S. cerevisiae deletion strains, locus YJL187C, strain SWE1 (second series), active compounds read low 1.03 | S. cerevisiae deletion strains, locus YJR043C, strain POL32, active compounds read low 1.03 | S. cerevisiae deletion strains, locus YJR075W, strain HOC1, active compounds read low 1.04 | S. cerevisiae deletion strains, locus YKL009W, strain mrt4, active compounds read low 1.08 | S. cerevisiae deletion strains, locus YKL068W, active compounds read low 1.04 | S. cerevisiae deletion strains, locus YKL085W, strain MDH1 (second series), active compounds read low 1.07 | S. cerevisiae deletion strains, locus YKL085W, strain MDH1, active compounds read low 1.07 | S. cerevisiae deletion strains, locus YKR001C, strain vps1, active compounds read low 1.02 | S. cerevisiae deletion strains, locus YLR039C, strain RIC1, active compounds read low 1.07 | S. cerevisiae deletion strains, locus YLR058C, strain SHM2, active compounds read low 1.02 | S. cerevisiae deletion strains, locus YLR102C, strain apc9, active compounds read low 1.02 | S. cerevisiae deletion strains, locus YLR262C, strain YPT6, active compounds read low 1.09 | S. cerevisiae deletion strains, locus YLR268W, strain sec22, active compounds read low 1.02 | S. cerevisiae deletion strains, locus YLR330W, strain CHS5, active compounds read low 1.02 | S. cerevisiae deletion strains, locus YLR342W, strain FKS1 (second series), active compounds read low 1.04 | S. cerevisiae deletion strains, locus YLR371W, strain rom2, active compounds read low 1.04 | S. cerevisiae deletion strains, locus YLR418C, strain cdc73, active compounds read low 1.04 | S. cerevisiae deletion strains, locus YML016C, strain PPZ1, active compounds read low 1.02 | S. cerevisiae deletion strains, locus YML032C, strain rad52, active compounds read low 1.03 | S. cerevisiae deletion strains, locus YML124C, strain tub3, active compounds read low 1.02 | S. cerevisiae deletion strains, locus YMR078C, strain ctf18, active compounds read low 1.06 | S. cerevisiae deletion strains, locus YMR223W, strain ubp8, active compounds read low 1.02 | S. cerevisiae deletion strains, locus YMR263W, strain SAP30, active compounds read low 1.02 | [1] 1.03 | S. cerevisiae deletion strains, locus YNL067W, strain RPL9B, active compounds read low 1.03 | S. cerevisiae deletion strains, locus YNL128W, strain TEP1, active compounds read low 1.03 | S. cerevisiae deletion strains, locus YNL153C, strain GIM3, active compounds read low 1.01 | S. cerevisiae deletion strains, locus YNL233W, strain BNI4, active compounds read low 1.03 | S. cerevisiae deletion strains, locus YNL250W, strain rad50, active compounds read low 1.03 | S. cerevisiae deletion strains, locus YNL271C, strain bni1, active compounds read low 1.02 | S. cerevisiae deletion strains, locus YNL298W, strain CLA4, active compounds read low 1.01 | S. cerevisiae deletion strains, locus YNL307C, strain MCK1, active compounds read low 1.05 | S. cerevisiae deletion strains, locus YNL322C, strain KRE1, active compounds read low 1.02 | S. cerevisiae deletion strains, locus YNR052C, strain pop2, active compounds read low 1.03 | S. cerevisiae deletion strains, locus YOL006C, strain TOP1, active compounds read low 1.2 | S. cerevisiae deletion strains, locus YOL012C, strain htz1 1.18 | S. cerevisiae deletion strains, locus YOL147C, strain pex11, active compounds read low 1.02 | S. cerevisiae deletion strains, locus YOR061W, strain CKA2, active compounds read low 1.02 | S. cerevisiae deletion strains, locus YOR069W, strain VPS5, active compounds read low 1.01 | S. cerevisiae deletion strains, locus YOR136W, strain idh2, active compounds read low 1.02 | S. cerevisiae deletion strains, locus YOR144C, strain elg1, active compounds read low 1 | S. cerevisiae deletion strains, locus YOR184W, strain ser1, active compounds read low 1.02 | S. cerevisiae deletion strains, locus YOR316C, strain cot1, active compounds read low 1.02 | [2] 1.05 | S. cerevisiae deletion strains, locus YPL241C, strain CIN2, active compounds read low 1.02 | S. cerevisiae deletion strains, locus YPR119W, strain clb2, active compounds read low 1.02 | S. cerevisiae deletion strains, locus YPR141C, strain kar3, active compounds read low 1.02 | S. cerevisiae deletion strains, locus YPR163C, strain tif3, active compounds read low 1.02 | S. cerevisiae deletion strains, locus YPR167C, strain met16, active compounds read low 1.03 | S. cerevisiae deletion strains, strain wtn01, active compounds read low 1.03 | S. cerevisiae strains, strain wild type, active compounds read low 1.02
